From PubChem
Hits are enriched below; roughly 17% of the tested compounds scored in any of these assays.
TGFb SMAD3 inh: blocks TGF-b signaling | Potency, µM (highest dose often 46.1 µM), for the others: top-dose activity, negative = inhibition, most hits filed as inhibitors | hit rate 1.2% among 410,000 | AID 588855 | HepG2 CAGA-GFP TGF-b/SMAD3 reporter, GFP fluorescence, 18 h; TGF-beta stimulated, 500 pg/mL final; note: % is set by controls: 0 for no effect and ±100 for the full control effect; nearly all actives have a fitted effect of over 65% in size
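HEPG2 CAGA-GFP reporter cells (1000/well, DMEM with 1% FBS) received compounds, then recombinant TGF-beta at 500 pg/mL final for 18 hours at 37 degrees C. Per-cell GFP summed per well was normalised to unstimulated and stimulated DMSO controls before curve fitting.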
TDP1 cell CPT: growth inhibition of DT40 Tdp1-/-;hTDP1 cells with camptothecin (screen for TDP1 inhibitors) | chicken DT40 Tdp1-/-;hTDP1 cells + 20 nM CPT, ATP luminescence, 48 h | hit rate 12% among 420,000 | Potency, µM (doses to about 46.2 µM), without a hit: at the top dose activity change, negative = growth inhibition, most hits filed as inhibitors; note: % is set by controls: 0 for no effect and ±100 for the full control effect; nearly all actives have a fitted effect of over 55% in size
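Chicken DT40 Tdp1-/- cells complemented with human TDP1, 400 cells/well, exposed to compounds plus 20 nM camptothecin for at least 48 h at 37 C; viability read as ATP content by CellTiter-Glo luminescence.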
HepG2 tox-1: HepG2 cytotoxicity, counter-screen for TGF-b inhibitors; HepG2 CAGA-GFP viability, ATP luminescence, 18 h; Potency, µM (highest dose often 46.1 µM), for the others: top-dose activity change, negative = cytotoxicity, usual class: cytotoxic; hit rate 0.76% among 410,000
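CellTiter-Glo luminescence gave cytotoxicity after 18 hours at 37 degrees C. The cells were HepG2 CAGA-GFP in 1% FBS DMEM, stimulated with 500 pg/mL TGF-beta after compound addition. %Activity was normalised to no-cell wells (complete cell-killing) and DMSO (no toxicity), and curves were fitted and classified.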
TDP1 cell noCPT: qHTS for Inhibitors of human tyrosyl-DNA phosphodiesterase 1 (TDP1): qHTS in cells in absence of CPT | AID 686978, 2013 | DT40 Tdp1-/- hTDP1 cells, no CPT, ATP luminescence, 48 h | Potency, µM (top dose mostly 46.2 µM), without a hit: at the highest dose activity change, negative = growth inhibition, usual class: inhibitors | hit rate 15% among 420,000; note: % is set by controls: 0 for no effect and ±100 for the full control effect; nearly all actives have a fitted effect of over 55% in size
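Chicken DT40 Tdp1-/- cells complemented with human TDP1, screened without camptothecin (DMSO vehicle only), 400 cells/well. Compounds pin-transferred, cells incubated at 37 °C for at least 48 hr. Growth read as ATP-dependent luminescence (CellTiter-Glo, 30 min at RT).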
ATXN2 expr inh: inhibitors of ATXN2 expression. HEK-293 ATXN2-luciferase reporter, luminescence, 24 h. Potency, µM (titrated, usually from 57 µM), without a hit: top-dose activity change, negative = inhibition, actives largely listed as inhibitors. hit rate 0.72% among 360,000. AID 1745845; note: % is set by controls: 0 for no effect and ±100 for the full control effect; nearly all actives have a fitted effect of over 55% in size
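qHTS (up to 57 uM final) was run with 24 h compound exposure of reporter cells at 37 °C. Each well was multiplexed: SteadyGlo luminescence measured ATXN2-luciferase expression after a fluorogenic Gly-Phe-AFC viability readout (25 uM final).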
S2 tox: cell viability loss in ATXN counter-screen | S2 cells (HEK-293 line with an ATXN2-luciferase reporter) viability, CellTiter-Fluor protease fluorescence, 24 h | Potency, µM (doses to about 56.7 µM), usual class: cytotoxic | hit rate 0.49% among 400,000 | AID 651635; note: nearly all actives have a fitted effect of over 40% in size
TGFb confirm: TGF-b pathway inhibition, cherry-pick retest; hit rate 63% among 1,600; Potency, µM (top dose mostly 46.1 µM), for inactives: top-dose activity, negative = inhibition, usual class: inhibitors; shares compounds with TGFb SMAD3 inh; HepG2 CAGA-GFP TGF-b reporter, GFP fluorescence, 18 h; cells stimulated with TGF-beta, 500 pg/mL; note: % is set by controls: 0 for no effect and ±100 for the full control effect; nearly all actives have a fitted effect of over 65% in size
HepG2 tox-2: HepG2 cytotoxicity, TGF-b inhibitor counterscreen. shares compounds with TGFb SMAD3 inh. HepG2 CAGA-GFP viability, ATP luminescence, 18 h; cells stimulated with TGF-beta, 500 pg/mL. Potency, µM (doses to about 46.1 µM), inactives show at the highest dose activity, negative = cytotoxicity, most hits filed as inhibitors. hit rate 27% among 1,600. AID 720535; note: % is set by controls: 0 for no effect and ±100 for the full control effect; nearly all actives have a fitted effect of over 70% in size
TGFb CCL64 inh: blocks TGF-b signaling in CCL64 reporter cells; shares compounds with TGFb SMAD3 inh; CCL64 CAGA-GFP reporter, TGF-b stimulated, GFP fluorescence, 18 h; Potency, µM (series often up to 46.1 µM), for the others: at the top dose activity, negative = inhibition, hits mostly inhibitors; hit rate 41% among 1,600; AID 720536; note: nearly all actives have a fitted effect of over 65% in size
COP TGFb inh: blocks TGF-b signaling in HepG2 COP reporter; hit rate 3% among 1,600; AID 720537; HepG2 COP-GFP TGF-b reporter, GFP fluorescence, 18 h; cells stimulated by added recombinant TGF-beta; Potency, µM (top dose mostly 46.1 µM), without a hit: at the highest dose activity, negative = inhibition, usual class: inhibitors; shares compounds with TGFb SMAD3 inh; note: nearly all actives have a fitted effect of over 70% in size
An asterisk follows results filed as active. Calls come from the whole dose curve; as a rule, active = well fitted curve in the direction sought with a large enough effect; inconclusive = small, poorly fitted or top-dose-only effect, or another doubt; inactive = no such curve, though single readings can be large; an effect the other way counts as inactive or inconclusive. Potency is the fitted concentration of half-maximal effect.

How did O=C1N(c2ccccc2)C[C@@H]2C[C@@H](c3cc4ccccc4o3)N3CCC[C@@]123 do in these assays?
TGFb SMAD3 inh: 0.126µM*; TDP1 cell CPT: -5.3%; HepG2 tox-1: 2.4%; TDP1 cell noCPT: 23.1µM*; ATXN2 expr inh: 0.299µM*; S2 tox: inconclusive; TGFb confirm: 0.058µM*; HepG2 tox-2: inconclusive; TGFb CCL64 inh: 0.581µM*; COP TGFb inh: 17.9%

What do the screens show for `CC(C)C1C(=O)N(Cc2cn(CCC3OCCO3)nn2)CCS(=O)(=O)N1Cc1ccc(-c2ccncc2)cc1` (centres undefined)?
TGFb SMAD3 inh: -2.2%; TDP1 cell CPT: -27.2%; HepG2 tox-1: -24.1%; TDP1 cell noCPT: -27.7%; ATXN2 expr inh: 0.5%; S2 tox: inactive

What do the screens show for `COc1ccc(/C=C2/CCC(CN3CCOCC3)C2=O)cc1` (centres undefined)?
TGFb SMAD3 inh: 5.01µM*; TDP1 cell CPT: 1.16µM*; HepG2 tox-1: 11.2µM*; TDP1 cell noCPT: 1.16µM*; ATXN2 expr inh: 6.7µM*; S2 tox: inconclusive; TGFb confirm: 4.61µM*; HepG2 tox-2: 3.66µM*; TGFb CCL64 inh: 4.61µM*; COP TGFb inh: 16.4µM*

How did Cc1ccc(C2(c3ccc(C)cc3)CC2C(=O)Nc2ccc([N+](=O)[O-])cc2O)cc1 (centres undefined) do in these assays?
TGFb SMAD3 inh: 3.98µM*; TDP1 cell CPT: 3.66µM*; HepG2 tox-1: 11.2µM*; TDP1 cell noCPT: 2.59µM*; ATXN2 expr inh: 15.8µM*; TGFb confirm: 5.8µM*; HepG2 tox-2: 8.2µM*; TGFb CCL64 inh: 7.31µM*; COP TGFb inh: inconclusive

Results for O=C(Nc1ccc2nc3n(c(=O)c2c1)CCCCC3)c1c(F)ccc([N+](=O)[O-])c1F ?
TGFb SMAD3 inh: 5.01µM*; TDP1 cell CPT: 2.59µM*; HepG2 tox-1: 11.2µM*; TDP1 cell noCPT: 2.31µM*; ATXN2 expr inh: 7.08µM*; TGFb confirm: 2.59µM*; HepG2 tox-2: 2.59µM*; TGFb CCL64 inh: 4.11µM*; COP TGFb inh: 8.2µM*

How did CCN(C[C@H]1N[C@@](C)(C(=O)OC)[C@H]2C(=O)N(C)C(=O)[C@@H]12)S(=O)(=O)c1ccc(OC(F)(F)F)cc1 do in these assays?
TGFb SMAD3 inh: inconclusive; TDP1 cell CPT: -1.1%; HepG2 tox-1: -10.6%; TDP1 cell noCPT: -13.2%; ATXN2 expr inh: 3.3%; S2 tox: inactive

How did COCc1cc(S(=O)c2ccc(Cl)cc2)nc(C)n1 (centres undefined) do in these assays?
TGFb SMAD3 inh: inconclusive; TDP1 cell CPT: 4.61µM*; HepG2 tox-1: -124.5%; TDP1 cell noCPT: 2.91µM*; ATXN2 expr inh: -42.0%; S2 tox: inconclusive; TGFb confirm: inconclusive; HepG2 tox-2: inconclusive; TGFb CCL64 inh: 7.31µM*; COP TGFb inh: -15.8%

How did NC(=O)c1cc([N+](=O)[O-])c(Cl)cc1NCc1ccncc1 do in these assays?
TGFb SMAD3 inh: inconclusive; TDP1 cell CPT: inconclusive; HepG2 tox-1: 5.7%; TDP1 cell noCPT: inconclusive; ATXN2 expr inh: -4.4%; S2 tox: inconclusive; TGFb confirm: 18.4µM*; HepG2 tox-2: -27.6%; TGFb CCL64 inh: -8.7%; COP TGFb inh: 17.9%

What do the screens show for `Cc1cccc(COc2ccc(S(=O)(=O)N3CCOCC3)cc2[N+](=O)[O-])c1`?
TGFb SMAD3 inh: -0.3%; TDP1 cell CPT: -6.1%; HepG2 tox-1: -21.7%; TDP1 cell noCPT: -16.0%; ATXN2 expr inh: -4.9%; S2 tox: inactive

What do the screens show for `CCOc1ccccc1NC(=O)COC(=O)c1cnc(C)cn1`?
TGFb SMAD3 inh: 6.5%; TDP1 cell CPT: -1.1%; HepG2 tox-1: 5.1%; TDP1 cell noCPT: 1.3%; S2 tox: inactive

How did CCOc1ccc(N2CC(C(=O)NCCN3C(=O)S/C(=C/c4cccnc4)C3=O)CC2=O)cc1 (centres undefined) do in these assays?
TGFb SMAD3 inh: -14.3%; TDP1 cell CPT: 2.1%; HepG2 tox-1: 2.1%; TDP1 cell noCPT: -29.6%; ATXN2 expr inh: 1.9%; S2 tox: inactive

What do the screens show for `C[C@H](CO)N1C[C@H](C)[C@@H](CN(C)C(=O)NC2CCCCC2)Oc2ccc(NC(=O)Nc3ccccc3)cc2C1=O`?
TGFb SMAD3 inh: 2.6%; TDP1 cell CPT: -16.1%; HepG2 tox-1: 0.5%; TDP1 cell noCPT: -10.9%; ATXN2 expr inh: -2.4%; S2 tox: inactive

How did Cc1cccc(CN2CCCC(C(=O)c3ccc4c5c(cccc35)CC4)C2)n1 (centres undefined) do in these assays?
TGFb SMAD3 inh: 10µM*; TDP1 cell CPT: 16.4µM*; HepG2 tox-1: -60.0%; TDP1 cell noCPT: 13µM*; ATXN2 expr inh: -34.9%; S2 tox: inactive; TGFb confirm: inconclusive; HepG2 tox-2: inconclusive; TGFb CCL64 inh: inconclusive; COP TGFb inh: 60.0%

Results for C[C@H]1CN([C@@H](C)CO)C(=O)CCCn2cc(nn2)CO[C@@H]1CN(C)C(=O)Nc1cccc(F)c1 ?
TGFb SMAD3 inh: -1.7%; TDP1 cell CPT: 2.5%; HepG2 tox-1: 1.8%; TDP1 cell noCPT: 4.7%; ATXN2 expr inh: 1.7%; S2 tox: inactive

How did Cc1ccc(Cl)cc1NC(=O)c1cc2ccccc2cc1O do in these assays?
TGFb SMAD3 inh: 3.55µM*; TDP1 cell CPT: 2.59µM*; HepG2 tox-1: -76.0%; TDP1 cell noCPT: 2.91µM*; S2 tox: inactive; TGFb confirm: 2.59µM*; HepG2 tox-2: 7.31µM*; TGFb CCL64 inh: 4.11µM*; COP TGFb inh: 77.6%

What do the screens show for `CC1=C(C(=O)N(C(C)C)C(C)C)CC(CC(=O)NCc2ccco2)C(=O)N1Cc1ccccc1` (centres undefined)?
TGFb SMAD3 inh: inconclusive; TDP1 cell CPT: inconclusive; HepG2 tox-1: -27.0%; TDP1 cell noCPT: inconclusive; ATXN2 expr inh: -6.5%; S2 tox: inactive
